Common to all, as to experiment: NCI-60 one-dose screen, 48 h (100 = growth as untreated, 0 = no growth, -100 = all killed)
What all share (details): 10 µM unless noted

Assay [1] concerns SK-MEL-2 melanoma.
Assay [2] deals with EKVX NSCLC.
Assay [3] has as its system SN12C renal.
Assay [4] concerns UO-31 renal.
In assay [5] the test system is TK-10 renal.
For assay [6], the system named is ACHN renal.
The subject of assay [7] is CAKI-1 renal.
Assay [8] has as its system A498 renal.
For assay [9], the system named is CCRF-CEM leukemia.
Assay [10] concerns MOLT-4 leukemia.

Each structure is given as a SMILES string. This is part of a sample that, as a whole, favours compounds with a hit. Of some 83,000 tested, about 20% had one in any assay.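 Testing used 96-well plates and a 48-hour single-concentration exposure. Example: -40 means 40% of the starting cells died.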 A number with no mark means an inactive call. The source made the active and inactive calls. The calls were made as follows: active = growth percent below 10; inactive = the rest.

The source of these data is PubChem BioAssay (NCI).

On to `N#C/C(=C\c1ccc(-c2ccc(F)cc2)o1)c1nc(-c2ccco2)cs1`, for which the growth in [1] was 108%; in assay [2], 40.2%; in [3], 101%; in assay [4], 69.8%; in [5] it was 64.2%; in [6], 98.1%. For the same molecule, the growth was 92% in [7], 107% in assay [8], 84.2% in assay [9] and 91.6% in assay [10].
As for `COc1ccc2c3c(c4ccccc4cc13)C(=O)N(CCN(C)CCN)C2=O`, the growth in assay [1] was 22.3%; in assay [2], -48% (active); in assay [3], -63.3% (active); in [4], -83.7% (active); in assay [5] it was -73.8% (active); in assay [6] it was -71.6% (active). Moreover, the growth in assay [7] was 3.18% (active); in [8] it was -48.8% (active); in assay [9], -65.1% (active); in assay [10], -32.5% (active).
Turning to `Cn1cc(-c2csc(-c3c[nH]c4ccc(F)cc34)n2)c2cccnc21`, the growth in assay [1] was 41.2%; in assay [2] it was 60.4%; in assay [3], 64.5%; in assay [4], 77.1%; in assay [5] it was 69.7%; in [6], 48.8%. In addition, the growth in assay [7] was 36.9%; in assay [8] it was 27%; in [9], 39.7%; in [10], 46.7%.
Take `CC(C)c1cc(C(=O)O)c(O)c(C(C)C)c1.CC(C)c1cc(C(=O)O)c(O)c(C(C)C)c1.[Mn]`: the growth in assay [1] was 118%; in assay [2], 102%; in assay [3], 101%; in assay [4], 85.5%; in [5], 106%; in assay [6] it was 103%. Moreover, the growth is 100% in assay [7], 126% in assay [8], 95.1% in [9] and 99.2% in [10].
As to `CC(=O)n1c(/C(C#N)=C/c2ccc(N(C)C)cc2)cc2ccccc21`, the growth is 47.9% in assay [1]; 36.8% in assay [2]; 42.9% in assay [3]; 52.6% in [4]; 91.3% in [5]; 47.5% in [6]. For the same molecule, the growth is 37.7% in assay [7], 2.85% (active) in assay [8], 21.1% in [9] and 33.1% in assay [10].
Turning to `CCC(CC)C(=O)OC(C)COc1ccc(C(C)(C)C)cc1` (stereo not given), the growth is 101% in [1]; 105% in [2]; 99.4% in assay [3]; 97.3% in assay [4]; 97% in assay [5]; 102% in assay [6]. The growth was 98.8% in [7], 87.8% in assay [8], 93% in assay [9] and 82.7% in assay [10].
Consider `O=[N+]([O-])c1ccc(N/N=C(\C(=N/Nc2ccc([N+](=O)[O-])cc2[N+](=O)[O-])c2ccccc2)c2ccccc2)c([N+](=O)[O-])c1`, for which the growth in assay [1] is 95.9%; in assay [2] it was 108%; in assay [3], 97.5%; in assay [4] it was 86.4%; in assay [5], -1.75% (active); in [6], 95.7%. Also, the growth was 81.1% in assay [7], 103% in [8], 58.4% in assay [9] and 92.2% in [10].
With `COc1cc(-c2cc3ncccc3c3nc(N)c4cccnc4c23)cc(OC)c1OC`, the growth in assay [1] was 30.7%; in assay [2] it was 27.1%; in assay [3], 26.7%; in assay [4], 51.1%; in assay [5] it was 16.3%; in assay [6], 22.6%. The growth is 31.1% in [7], -17.6% (active) in assay [8], 32.5% in [9] and 20.7% in [10].
With `COc1cc(NC(C)CN(CC(C)C)C(C)C)c2ncccc2c1` (stereo not given), the growth in assay [1] was 113%; in assay [2] it was 105%; in assay [3], 104%; in assay [4], 87.6%; in assay [5], 120%; in assay [6], 99.3%. For the same molecule, the growth in assay [7] is 98.6%; in assay [8] it was 97.6%; in assay [9], 114%; in assay [10], 96.6%.
On to `C=C1CC[C@@H](C(=O)OC)Cc2nc(C)ccc21`, for which the growth in [1] is 103%; in [2] it was 99.8%; in assay [3], 96.4%; in [4], 93.6%; in [5], 101%; in assay [6] it was 103%. Moreover, the growth was 90.9% in [7], 106% in assay [8], 102% in assay [9] and 101% in assay [10].
With `c1ccc(CN2C(c3ccccc3)=Nc3ccccc3C2c2c[nH]c3ccccc23)cc1` (stereo not given), the growth in assay [1] was 69%; in assay [2], 37.3%; in [3], 36.4%; in [4], 24.5%; in assay [5] it was 45.8%; in assay [6], 51.4%. The growth in assay [7] is 35.9%; in [8] it was 63.6%; in [9], 32.4%; in [10], 2.6% (active).
Regarding `COc1ccc(C2NC(=O)Nc3ccccc32)c(OC)c1` (stereo not given), the growth in assay [1] was 102%; in assay [2], 97%; in assay [3], 95.3%; in assay [4], 78.3%; in assay [5], 95.5%; in assay [6], 99.4%. Moreover, the growth in assay [7] is 93%; in [8], 105%; in assay [9] it was 101%; in assay [10] it was 95.5%.
With `Cc1ccsc1-c1ccc2c(c1)COC2(CCCN(C)C)c1ccc(F)cc1` (stereo not given), the growth is 85.4% in assay [1]; 65.6% in assay [2]; 56.7% in assay [3]; 39.3% in assay [4]; 73.7% in assay [5]; 62.1% in assay [6]. The growth is 38.4% in assay [7], 86.3% in assay [8], 39% in assay [9] and 27.3% in assay [10].
